Experimental data: PubChem BioAssay (Tox21)
Inconclusive results are not listed. Activity calls are given as the source filed them. Calls follow the shape of the dose curve; as a rule, active = well fitted curve in the direction sought with a large enough effect in the repeat runs; inconclusive = weak or mixed curves; inactive = no such curve, though single readings can be large; an effect the other way counts as inactive or inconclusive.

Columns and labels:
[1] = A CellTox Green Cytotoxicity Assay to monitor cytotoxicity in HepG2 cells - 16 hour (AID 1224876); also: nearly all actives have a fitted effect of over 45% in size
Procedure, shortened: (§1)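 HepG2 cells were seeded together with the CellTox Green dye at 600 cells/well, left 5 h at 37 C/5% CO2, then given compounds in DMSO. Fluorescence from dye bound to dead-cell DNA was read repeatedly over 40 h of treatment at 37 C.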

[2] = qHTS RealTime-Glo MT Cell Viability Assay in HepG2 cells - 32 hour (AID 1224877); also: nearly all actives have a fitted effect of over 55% in size
Procedure, shortened: (§2)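 HepG2 suspension premixed with RealTime-Glo reagents is plated at 600 cells per well and left 5 h at 37 C/5% CO2. Compounds in DMSO then go in, and bioluminescence reflecting viable cell number is recorded over 40 h.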

[3] = A CellTox Green Cytotoxicity Assay to monitor cytotoxicity in HepG2 cells - 24 hour (AID 1224878); also: nearly all actives have a fitted effect of over 45% in size
Procedure, shortened: as §1

[4] = A CellTox Green Cytotoxicity Assay to monitor cytotoxicity in HepG2 cells - 40 hour (AID 1224879); also: nearly all actives have a fitted effect of over 40% in size
Procedure, shortened: as §1

[5] = qHTS RealTime-Glo MT Cell Viability Assay in HEK293 cells - 0 hour (AID 1224880); also: top concentration of the series differs between compounds; nearly all actives have a fitted effect of over 45% in size
Procedure, shortened: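 HEK293 cells mixed with RealTime-Glo reagents (NanoLuc plus cell-permeant prosubstrate) at 600 cells/well, preincubated 5 h at 37 C/5% CO2, then given 23 nL compound in DMSO. Nonlytic luminescence from viable cells was read at 0, 8, 16, 24, 32 and 40 h.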

[6] = A CellTox Green Cytotoxicity Assay to monitor cytotoxicity in HEK293 cells - 32 hour (AID 1224881); also: nearly all actives have a fitted effect of over 40% in size
Procedure, shortened: (§3)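 HEK293 cells premixed with CellTox Green dye were seeded at 600 cells/well and left 5 h at 37 C/5% CO2 before pin transfer of 23 nL compound in DMSO. Fluorescence from dye bound to dead-cell DNA was read during 40 h treatment.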

[7] = A CellTox Green Cytotoxicity Assay to monitor cytotoxicity in HepG2 cells - 0 hour (AID 1224882); also: nearly all actives have a fitted effect of over 35% in size
Procedure, shortened: as §1

[8] = A CellTox Green Cytotoxicity Assay to monitor cytotoxicity in HepG2 cells - 32 hour (AID 1224883); also: nearly all actives have a fitted effect of over 50% in size
Procedure, shortened: as §1

[9] = A CellTox Green Cytotoxicity Assay to monitor cytotoxicity in HEK293 cells - 8 hour (AID 1224884); also: nearly all actives have a fitted effect of over 35% in size
Procedure, shortened: as §3

[10] = qHTS RealTime-Glo MT Cell Viability Assay in HepG2 cells - 16 hour (AID 1224885); also: nearly all actives have a fitted effect of over 50% in size
Procedure, shortened: as §2
% is scaled to controls: 0 for no effect and ±100 for the full control effect.

CCCCCCCCCCCCC1CO1 (stereo unspecified)
inactive: Potency [1] | outcome [2] | Potency [3] | Potency [4] | outcome [5] | Potency [6] | Potency [7] | Potency [8] | Potency [9] | outcome [10]

O=S(=O)(O)SSS(=O)(=O)O
inactive: Potency [1] | outcome [2] | Potency [3] | Potency [4] | outcome [5] | Potency [6] | Potency [7] | Potency [8] | Potency [9]

C=C(C)C(=O)OCCCCCCOC(=O)C(=C)C
inactive: Potency [1] | outcome [2] | Potency [3] | Potency [4] | outcome [5] | Potency [6] | Potency [7] | Potency [8] | Potency [9]

COc1cc2c(Nc3ccc(Br)cc3F)ncnc2cc1OCC1CCN(C)CC1
inactive: Potency [1] | outcome [2] | Potency [3] | Potency [4] | outcome [5] | Potency [6] | Potency [7] | Potency [8]

O=S(=O)(O)CCO
inactive: Potency [1] | outcome [2] | Potency [3] | Potency [4] | outcome [5] | Potency [6] | Potency [7] | Potency [8] | Potency [9] | outcome [10]

C[C@H]1O[C@H](O[C@H]2[C@H](O)[C@@H](O)[C@@H](O[C@H]3[C@H](O)[C@@H](O)[C@H](O)O[C@@H]3CO)O[C@@H]2CO)[C@H](O)[C@@H](O)[C@@H]1N[C@H]1C=C(CO)[C@@H](O)[C@H](O)[C@H]1O
inactive: Potency [1] | outcome [2] | Potency [3] | Potency [4] | outcome [5] | Potency [6] | Potency [7] | Potency [8] | Potency [9]

CC(C)COC(=O)CC(C(=O)OCC(C)C)S(=O)(=O)O (stereo unspecified)
inactive: Potency [1] | outcome [2] | Potency [3] | Potency [4] | outcome [5] | Potency [6] | Potency [7] | Potency [8] | Potency [9] | outcome [10]

CC(C)=CC(C)(C)C
inactive: Potency [1] | outcome [2] | Potency [3] | Potency [4] | outcome [5] | Potency [6] | Potency [7] | Potency [8] | Potency [9]

FC(F)(F)/C(=N\OCC1OCCO1)c1ccc(Cl)cc1
inactive: Potency [1] | outcome [2] | Potency [3] | Potency [4] | outcome [5] | Potency [6] | Potency [7] | Potency [8] | Potency [9]

O=C(Nc1cccc(C2=NCCN2)c1)Nc1cccc(C2=NCCN2)c1
inactive: cytotoxicity increase [1] -11.3% [at 15.8 µM] | activity change, negative = cytotoxic [2] 2.71% [at 15.8 µM] | cytotoxicity [3] -8.34% [at 15.8 µM] | cytotoxicity increase [4] -7.03% [at 15.8 µM] | activity change, negative = cytotoxicity [5] -5.15% [at 15.8 µM] | cytotoxicity increase [6] -2.02% [at 15.8 µM] | cytotoxicity [7] -0.131% [at 15.8 µM] | cytotoxicity increase [8] -8.68% [at 15.8 µM] | cytotoxicity increase [9] -6.06% [at 15.8 µM] | activity change, negative = cytotoxic [10] 0.713% [at 15.8 µM]

O=C(c1ccc2c(c1)C(=O)OC2=O)c1ccc2c(c1)C(=O)OC2=O
inactive: Potency [1] | outcome [2] | Potency [3] | Potency [4] | outcome [5] | Potency [6] | Potency [7] | Potency [8] | Potency [9]

Cc1cccc(NC(=S)N(C)C)c1
inactive: Potency [1] | outcome [2] | Potency [3] | Potency [4] | outcome [5] | Potency [6] | Potency [7] | Potency [8] | Potency [9] | outcome [10]

CO/N=C(/C(=O)N[C@@H]1C(=O)N2C(C(=O)O)=C(Cn3nnc(C)n3)CS[C@H]12)c1csc(N)n1
inactive: Potency [1] | outcome [2] | Potency [3] | Potency [4] | outcome [5] | Potency [6] | Potency [7] | Potency [8] | Potency [9] | outcome [10]

NS(=O)(=O)c1ccc(Cl)c(S(N)(=O)=O)c1
inactive: Potency [1] | outcome [2] | Potency [3] | Potency [4] | outcome [5] | Potency [6] | Potency [7] | Potency [8] | Potency [9] | outcome [10]

C=CCOc1c(Br)cc(C(C)(C)c2cc(Br)c(OCC=C)c(Br)c2)cc1Br
inactive: Potency [1] | outcome [2] | Potency [3] | Potency [4] | outcome [5] | Potency [6] | Potency [7] | Potency [8] | Potency [9]

CCc1nccnc1C
inactive: Potency [1] | outcome [2] | Potency [3] | Potency [4] | outcome [5] | Potency [6] | Potency [7] | Potency [8] | Potency [9]

COc1ccc(NS(=O)(=O)c2ccc(N)cc2)nn1
inactive: Potency [1] | outcome [2] | Potency [3] | Potency [4] | outcome [5] | Potency [6] | Potency [7] | Potency [8] | Potency [9] | outcome [10]

Nc1cc(S(=O)(=O)O)ccc1S(=O)(=O)O
inactive: Potency [1] | outcome [2] | Potency [3] | Potency [4] | outcome [5] | Potency [6] | Potency [7] | Potency [8] | Potency [9]

NC(=O)NNC(N)=O
inactive: Potency [1] | outcome [2] | Potency [3] | Potency [4] | outcome [5] | Potency [6] | Potency [7] | Potency [8] | Potency [9] | outcome [10]

F[Si-2](F)(F)(F)(F)F
inactive: Potency [1] | outcome [2] | Potency [3] | Potency [4] | outcome [5] | Potency [6] | Potency [7] | Potency [8] | Potency [9]

Nc1ccc(S(=O)(=O)NC(=O)c2ccccc2)cc1
inactive: Potency [1] | outcome [2] | Potency [3] | Potency [4] | outcome [5] | Potency [6] | Potency [7] | Potency [8] | Potency [9] | outcome [10]

CC(C)CCCCCCOC(=O)C1CCCCC1C(=O)OCCCCCCC(C)C (stereo unspecified)
inactive: Potency [1] | outcome [2] | Potency [3] | Potency [4] | outcome [5] | Potency [6] | Potency [7] | Potency [8] | Potency [9]

C=CCOCC(CO)(COCC=C)COCC=C
inactive: Potency [1] | outcome [2] | Potency [3] | Potency [4] | outcome [5] | Potency [6] | Potency [7] | Potency [8] | Potency [9]
